# Source: PubChem BioAssay (EPA / NIEHS)
# Active and inactive are the calls of the source. The calls were made as follows: active = hit-call score of the fitted dose curve at least 0.9, where 1 is the maximum; inactive = score below 0.9.
# Assay: APR_HepG2_NuclearSize_24hr: Apredica 24-hour HepG2 Assay for Nuclear Size (AID 2282907)
# Conditions: high-content imaging, actives raise or lower the signal
# In short: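 Nuclear size is measured by fluorescence high-content imaging of Hoechst-labelled HepG2 nuclei after 24 hr of treatment (0.39–200 uM, 0.5% DMSO). Cells are fixed in 3.7% formaldehyde before staining, and DMSO serves as the baseline for bidirectional curve fitting.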
row,Structure (SMILES),outcome
1,CCn1nc(C)c2c1C(=O)NCC(c1ccc(O)cc1)=N2,inactive
2,NC(=O)NN=Cc1ccc([N+](=O)[O-])o1,inactive
3,Cn1c(=O)c2[nH]cnc2n(C)c1=O,inactive
4,c1ccc2cc3ccccc3cc2c1,inactive
5,c1ccc2ncccc2c1,inactive
6,CCCCOC(=O)c1ccccc1,inactive
7,CCCCCCCCN(C)C,inactive
8,CCCCC(CC)C(=O)OCCOCCOCCOC(=O)C(CC)CCCC (stereo not given),inactive
9,C[C@]12C=CC(=O)C=C1CC[C@H]1[C@@H]3C[C@@H](O)[C@](O)(C(=O)CO)[C@@]3(C)C[C@H](O)[C@@]12F,inactive
10,O=C(O)c1cccc(C[C@@H]2COc3ccc(OCc4nc5cc(F)ccc5s4)cc3[C@@H]2O)c1,inactive
11,OC(Cn1cncn1)(Cn1cncn1)c1ccc(F)cc1F,inactive
12,OCCOCCOCCO,inactive
13,CCCCN1C(=O)[C@@H]([C@H](O)C2CCCCC2)NC(=O)C12CCN(Cc1ccc(Oc3ccc(C(=O)O)cc3)cc1)CC2,inactive

# Assay: APR_HepG2_CellLoss_24hr: Apredica 24-hour HepG2 Assay for Cell Loss (AID 2282908);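 as to AC50: fit in both directions so a hit may be cell loss or gain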
# Conditions: high-content imaging
# In short: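 Nuclear count serves as the viability measure: treated cells are fixed, permeabilized and labelled with Hoechst 33342, and six images per well are analysed to identify valid nuclei. Doses span 0.39–200 uM, and activity in either direction is scored against DMSO.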
Structure (SMILES),outcome,AC50
CCn1nc(C)c2c1C(=O)NCC(c1ccc(O)cc1)=N2,inactive,
NC(=O)NN=Cc1ccc([N+](=O)[O-])o1,,57.6 µM (active)
Cn1c(=O)c2[nH]cnc2n(C)c1=O,inactive,
c1ccc2cc3ccccc3cc2c1,,100 µM (active)
c1ccc2ncccc2c1,inactive,
CCCCOC(=O)c1ccccc1,inactive,
CCCCCCCCN(C)C,inactive,
CCCCC(CC)C(=O)OCCOCCOCCOC(=O)C(CC)CCCC (stereo not given),inactive,
C[C@]12C=CC(=O)C=C1CC[C@H]1[C@@H]3C[C@@H](O)[C@](O)(C(=O)CO)[C@@]3(C)C[C@H](O)[C@@]12F,inactive,
O=C(O)c1cccc(C[C@@H]2COc3ccc(OCc4nc5cc(F)ccc5s4)cc3[C@@H]2O)c1,,53.9 µM (active)
OC(Cn1cncn1)(Cn1cncn1)c1ccc(F)cc1F,inactive,
OCCOCCOCCO,inactive,
CCCCN1C(=O)[C@@H]([C@H](O)C2CCCCC2)NC(=O)C12CCN(Cc1ccc(Oc3ccc(C(=O)O)cc3)cc1)CC2,,48.3 µM (active)

# Assay: APR_HepG2_MicrotubuleCSK_24hr: Apredica 24-hour HepG2 Assay for Microtubule CSK Stabilty (AID 2282909)
# Conditions: HepG2 microtubule cytoskeleton imaging, actives raise or lower the signal
# In short: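 Compounds were applied to HepG2 cells for 24 hours across 0.39–200 uM in duplicate, with final DMSO at 0.5% v/v. Fixed, permeabilized cells were labeled for alpha-tubulin and nuclei, and tubulin fluorescence was quantified by imaging, fitted bidirectionally against DMSO.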
row,Structure (SMILES),outcome
1,CCn1nc(C)c2c1C(=O)NCC(c1ccc(O)cc1)=N2,inactive
2,NC(=O)NN=Cc1ccc([N+](=O)[O-])o1,inactive
3,Cn1c(=O)c2[nH]cnc2n(C)c1=O,inactive
4,c1ccc2cc3ccccc3cc2c1,inactive
5,c1ccc2ncccc2c1,inactive
6,CCCCOC(=O)c1ccccc1,inactive
7,CCCCCCCCN(C)C,inactive
8,CCCCC(CC)C(=O)OCCOCCOCCOC(=O)C(CC)CCCC (stereo not given),inactive
9,C[C@]12C=CC(=O)C=C1CC[C@H]1[C@@H]3C[C@@H](O)[C@](O)(C(=O)CO)[C@@]3(C)C[C@H](O)[C@@]12F,inactive
10,O=C(O)c1cccc(C[C@@H]2COc3ccc(OCc4nc5cc(F)ccc5s4)cc3[C@@H]2O)c1,inactive
11,OC(Cn1cncn1)(Cn1cncn1)c1ccc(F)cc1F,inactive
12,OCCOCCOCCO,inactive
13,CCCCN1C(=O)[C@@H]([C@H](O)C2CCCCC2)NC(=O)C12CCN(Cc1ccc(Oc3ccc(C(=O)O)cc3)cc1)CC2,inactive

# Assay: APR_HepG2_MitoticArrest_24hr: Apredica 24-hour HepG2 Assay for Mitotic Arrest (AID 2282910)
# Conditions: high-content imaging, actives raise or lower the signal
# In short: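 HepG2, 24 hr dosing, 0.39–200 uM, 0.5% DMSO final. Formaldehyde-fixed, Triton-permeabilised, anti-phospho-histone H3 plus Hoechst. ArrayScan imaging at 20x; bidirectional fit vs DMSO baseline.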
Structure (SMILES),outcome,AC50
CCn1nc(C)c2c1C(=O)NCC(c1ccc(O)cc1)=N2,inactive,
NC(=O)NN=Cc1ccc([N+](=O)[O-])o1,inactive,
Cn1c(=O)c2[nH]cnc2n(C)c1=O,inactive,
c1ccc2cc3ccccc3cc2c1,inactive,
c1ccc2ncccc2c1,inactive,
CCCCOC(=O)c1ccccc1,inactive,
CCCCCCCCN(C)C,inactive,
CCCCC(CC)C(=O)OCCOCCOCCOC(=O)C(CC)CCCC (stereo not given),inactive,
C[C@]12C=CC(=O)C=C1CC[C@H]1[C@@H]3C[C@@H](O)[C@](O)(C(=O)CO)[C@@]3(C)C[C@H](O)[C@@]12F,inactive,
O=C(O)c1cccc(C[C@@H]2COc3ccc(OCc4nc5cc(F)ccc5s4)cc3[C@@H]2O)c1,,93.5 µM (active)
OC(Cn1cncn1)(Cn1cncn1)c1ccc(F)cc1F,inactive,
OCCOCCOCCO,inactive,
CCCCN1C(=O)[C@@H]([C@H](O)C2CCCCC2)NC(=O)C12CCN(Cc1ccc(Oc3ccc(C(=O)O)cc3)cc1)CC2,,59.8 µM (active)

# Assay: APR_HepG2_MitoMembPot_24hr: Apredica 24-hour HepG2 Assay for Mitochondrial Membrane Potential (AID 2282911)
# Conditions: imaging, actives raise or lower the signal
# In short: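 HepG2 human liver cells were exposed 24 hr to compounds at 0.39–200 uM (final DMSO 0.5% v/v) in duplicate. MitoTracker Red CMXRos (250 nM, 30 min) was loaded before formaldehyde fixation; fluorescence was imaged by ArrayScan HCS and fitted bidirectionally versus DMSO.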
row,Structure (SMILES),outcome
1,CCn1nc(C)c2c1C(=O)NCC(c1ccc(O)cc1)=N2,inactive
2,NC(=O)NN=Cc1ccc([N+](=O)[O-])o1,inactive
3,Cn1c(=O)c2[nH]cnc2n(C)c1=O,inactive
4,c1ccc2cc3ccccc3cc2c1,inactive
5,c1ccc2ncccc2c1,inactive
6,CCCCOC(=O)c1ccccc1,inactive
7,CCCCCCCCN(C)C,inactive
8,CCCCC(CC)C(=O)OCCOCCOCCOC(=O)C(CC)CCCC (stereo not given),inactive
9,C[C@]12C=CC(=O)C=C1CC[C@H]1[C@@H]3C[C@@H](O)[C@](O)(C(=O)CO)[C@@]3(C)C[C@H](O)[C@@]12F,inactive
10,O=C(O)c1cccc(C[C@@H]2COc3ccc(OCc4nc5cc(F)ccc5s4)cc3[C@@H]2O)c1,inactive
11,OC(Cn1cncn1)(Cn1cncn1)c1ccc(F)cc1F,inactive
12,OCCOCCOCCO,inactive
13,CCCCN1C(=O)[C@@H]([C@H](O)C2CCCCC2)NC(=O)C12CCN(Cc1ccc(Oc3ccc(C(=O)O)cc3)cc1)CC2,inactive
